In the library only some 10% were active in any assay of this set; here they are far more common.
KB-V1 cytotox: KB-V1 MDR subline cytotoxicity; KB-V1 MDR cells viability, CellTiter-Glo, 72 h; Potency, µM (top dose mostly 46.1 µM), usual class: cytotoxic; hit rate 3.4% among 400,000; further: nearly all actives have a fitted effect of over 60% in size
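KB-V1 MDR subline cells in DMEM (phenol-red free, 10% FBS) exposed to compounds in qHTS concentration series for 72 h at 37 degrees C. Viability read by CellTiter-Glo luminescence; concentration-effect curves fitted after normalization and correction.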
SW480 rereplic: inducers of DNA re-replication in SW480 colon cancer cells | SW480 DNA re-replication, Hoechst DNA content imaging, 48 h | hit rate 1.8% among 340,000 | Potency, µM (doses to about 46.1 µM), most hits filed as activators; further: nearly all actives have a fitted effect of over 55% in size
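Treated cells incubate 48 hr (37 C, 5% CO2), are stained 40 min with Hoechst, and nuclear fluorescence is enumerated; a rise in nuclei with high DNA signal marks re-replication.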
RORg inh: blocks mouse ROR gamma transcriptional activity; P51450; Potency, µM (highest dose often 53.6 µM), usual class: inhibitors; AID 2551; hit rate 5.4% among 310,000; Drosophila S2 Gal4-RORgamma UAS-luciferase reporter, 20 h; further: nearly all actives have a fitted effect of over 60% in size
Target sequence (P51450 whole entry, looked up, the tested form may be a part): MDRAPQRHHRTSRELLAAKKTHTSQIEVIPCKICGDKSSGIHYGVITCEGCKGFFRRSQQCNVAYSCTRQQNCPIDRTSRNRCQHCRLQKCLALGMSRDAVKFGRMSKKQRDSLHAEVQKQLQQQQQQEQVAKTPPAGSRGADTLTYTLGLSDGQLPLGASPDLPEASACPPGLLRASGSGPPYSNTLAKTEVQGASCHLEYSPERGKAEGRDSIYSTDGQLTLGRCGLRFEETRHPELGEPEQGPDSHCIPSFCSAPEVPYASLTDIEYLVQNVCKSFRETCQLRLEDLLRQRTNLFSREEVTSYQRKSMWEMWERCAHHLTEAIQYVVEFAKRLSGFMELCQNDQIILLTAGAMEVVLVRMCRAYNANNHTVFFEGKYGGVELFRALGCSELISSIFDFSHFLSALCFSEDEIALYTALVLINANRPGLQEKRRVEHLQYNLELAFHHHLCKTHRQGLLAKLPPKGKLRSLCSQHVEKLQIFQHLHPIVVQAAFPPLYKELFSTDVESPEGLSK
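A Gal4/UAS one-hybrid system in insect cells: metallothionein-promoter Gal4–ROR gamma fusion plus Photinus luciferase reporter. Copper sulfate 700 uM final, 20 hr ambient incubation, luminescent detection after 10 min with reagent.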
MCF10A rereplic: induces DNA re-replication in MCF 10a normal breast cells. MCF 10A DNA re-replication, Hoechst nuclear intensity, 48 h. Potency, µM (series often up to 46.1 µM), most hits filed as activators. hit rate 2.9% among 350,000; further: nearly all actives have a fitted effect of over 50% in size
KB-3-1 tox: KB-3-1 parental cell cytotoxicity; KB-3-1 viability, CellTiter-Glo ATP luminescence, 72 h; Potency, µM (series often up to 46.1 µM), hits mostly cytotoxic; hit rate 1.4% among 400,000; further: nearly all actives have a fitted effect of over 60% in size
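Parental KB-3-1 adenocarcinoma cells in phenol-red-free DMEM with 10% FBS were pin-treated with compounds at several concentrations, incubated 72 h at 37 °C, and viability read by CellTiter-Glo luminescence; concentration-effect curves were fitted after normalization.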
Gal4-VP16 FLuc: inhibits Gal4-VP16 luciferase reporter, ROR gamma counter-screen; Drosophila S2 Gal4-VP16 UAS-luciferase, luminescence, 20 h; Potency, µM (titrated, usually from 53.6 µM), actives largely listed as inhibitors; hit rate 3.5% among 310,000; AID 2546;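 further: Gal4-VP16 expression switched on by copper sulfate through the metallothionein promoter; nearly all actives have a fitted effect of over 50% in size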
Hits are given with their value; i = inactive; ? = inconclusive; nt = no result shown; [ ] = remark or other dose. The call rests on the fitted dose curve; in most records, active means well fitted curve in the direction sought with a large enough effect; inconclusive means small, poorly fitted or top-dose-only effect, or another doubt; inactive means no such curve, though single readings can be large; an effect the other way counts as inactive or inconclusive.

SMILES	KB-V1 cytotox	SW480 rereplic	RORg inh	MCF10A rereplic	KB-3-1 tox	Gal4-VP16 FLuc
CN(Cc1c(F)cccc1Cl)c1nnnn1-c1ccccc1	21µM	i	i	i	i	i
O=C(N/N=C/c1ccc(O)cc1)c1ccc(COc2cc(Cl)ccc2Cl)o1	i	i	i	18µM	i	i
CN(C)CCC=C1c2ccccc2C=Cc2ccccc21	?	?	i[10 µM]	i	i	i
N/C(=N\OC(=O)c1ccc(Cl)cc1Cl)c1ccc(Cl)cc1	i	i	i	i	i	i
O=[N+]([O-])c1cc(F)cc(F)c1Nc1cc(F)cc(F)c1	?	i	nt	i	i	nt
OCC1(Cc2ccc(Cl)cc2)CCN(CCCc2ccccc2)CC1	i	18µM	i	?	i	i
CCN(CC(=O)Nc1ccc(OC)cc1)C(=O)c1cc(-c2cccs2)nn1-c1ccccc1	20.6µM	i	nt	?	i	nt
CCCc1cc(=O)oc2cc(C)c3c(-c4ccccc4)coc3c12	?	nt	nt	nt	i	nt
O=C(NN=C1CCCC1)c1ccc(O)cc1O	i	i	7.94µM	i	i	11.2µM
O=C(O)c1cccc(NC(=O)C23CC4CC(C2)CC(n2cnc(Cl)n2)(C4)C3)c1	?	i	i	i	i	i
CNC(=S)/N=C(\Nc1ccc(C)cc1)c1ccccc1	i	i	2.51µM	i	i	15.8µM
CNC(=S)NCCc1ccc(OC)cc1	i	i	?	i	i	i
CCOc1ccc(N2CC(c3nc4ccccc4n3CCCOc3ccccc3OC)CC2=O)cc1 (stereo unspecified)	i	nt	nt	nt	i	nt
COc1cc(CNCc2ccncc2)cc(Br)c1OCc1ccccc1F	3.7µM	i	i	i	4.1µM	?
C/C(=N\Nc1ccc(S(N)(=O)=O)cc1[N+](=O)[O-])c1ccc2c(c1)OCO2	i	?	?	i	i	11.2µM
COc1ccccc1Cn1c(=S)[nH]c2cc(C(=O)N3CCC(C(N)=O)CC3)ccc2c1=O	i	i	i	i	i	i
CN1/C(=C\C=Nc2ccc3ccccc3c2)C(C)(C)c2ccccc21	nt	nt	3.16µM	nt	nt	4.47µM
O=C(CSc1ccccc1C(=O)O)NC1CCCCCCC1	i	i[9.22 µM]	i	i	i	i
COc1cccc(C(=O)/C=C/c2ccc(OCC#N)c(OC)c2)c1	?	23µM	?	9.2µM	?	?
O=C(NCCc1ccc(O)cc1)c1[nH]c(C(F)(F)F)nc1-c1ccccc1	i	nt	nt	nt	i	nt
COC1=C(Nc2ccccc2)C(=O)c2ccccc2C1=O	?	?	i	i	21µM	i
CC(=O)Nc1ccc(NC(=O)COC(=O)C2(c3ccc(Cl)cc3)CCCC2)cc1	i	i	?	i	i	i
Cc1ccc2nc(SCc3cccc([N+](=O)[O-])c3)nc(C)c2c1	?	i	i	?	i	i
CCOc1ccccc1NC(=O)c1nnn(-c2ccc3c(c2)OCCO3)c1N	i	?	?	i	?	i
CCCCCCCCCCCNC(=O)c1ccoc1C	i	i	i	25.9µM	i	i
SMILES	KB-V1 cytotox	SW480 rereplic	RORg inh	MCF10A rereplic	KB-3-1 tox	Gal4-VP16 FLuc
CN(C)C(=O)c1cccc(-c2cccc(-c3nc(C(=O)NCc4ccccc4)cc4c3[C@@H](CCO)N(S(=O)C(C)(C)C)C4)c2)c1 (stereo partly specified)	i	nt	nt	nt	?	nt
Cc1ccc(S(=O)(=O)NCCC2=CCCCC2)cc1C(N)=O	i	?	?	i	i	7.9µM
CC(=O)N1c2ccc(S(=O)(=O)NCCC(=O)Nc3ccc(Br)c(C)c3)cc2CC1C (stereo unspecified)	i	nt	nt	nt	?	nt
Cc1ccccc1NC(=O)c1sc2nc(-c3ccncc3)ccc2c1N	i	nt	nt	nt	i	nt
Oc1ccc(C=NNC(=S)Nc2cccnc2)nc1	3.66µM	13µM	nt	?	i	nt
O=C(Nc1ccc(Br)cn1)c1ccc(Cl)s1	i	?	i	?	?	?
CC(C)Cn1c(=S)[nH]c2ccccc2c1=O	?	i	1.12µM	i[9.22 µM]	i	4.47µM
CN(C)c1ccc(-c2cncnc2N(C)Cc2ccco2)cc1	nt	nt	i	nt	nt	i
CC(=O)NC12CC3CC(C1)CC(C(=O)N(C)CC(=O)Nc1ccccc1Cl)(C3)C2	i	i	nt	i	i	nt
Cc1nc([N+](=O)[O-])c(SCC(N)=O)n1Cc1ccccc1	i	i	i	i	i	i
O=[N+]([O-])c1ccc(N/N=C/c2sc(N3CCOCC3)nc2-c2ccccc2)c(S(=O)(=O)Nc2ccccc2Cl)c1	?	13µM	i	i	9.2µM	i
COCCNC(=O)c1nn(-c2ccc(C)cc2)c(=O)n(C)c1=O	i	nt	nt	nt	i	nt
COc1cccc(CN(C)C(=O)c2ccc(OCC(=O)Nc3cccc(C(F)(F)F)c3)c(OC)c2)c1	4.11µM	i	nt	i	?	nt
CC(C)C(=O)c1cn(CC(=O)N2CCCc3ccccc32)c2ccccc12	5.2µM	i	i	i	i	i
O=C(CCS(=O)(=O)c1ccc(F)cc1)Nc1nnc(-c2ccco2)o1	i	18.4µM	nt	?	i	nt
C[C@H](NC(=O)c1nc[nH]c1C(=O)N[C@@H](CCCCNC(=O)OC(C)(C)C)C(=O)OC(C)(C)C)c1ccccc1	20.6µM	?	5.62µM	i	?	11.2µM
Cc1sc2ncn(CC(=O)N3CCN(c4ccccc4F)CC3)c(=O)c2c1S(=O)(=O)N1CCC(C)CC1	i	nt	nt	nt	i	nt
CN(C)S(=O)(=O)c1ccc2c(c1)N(CC(=O)Nc1ccc(F)cc1)C(=O)CS2	i	nt	nt	nt	i	nt
Cc1ncc(C[n+]2csc(CCOP(=O)(O)OP(=O)(O)O)c2C)c(N)n1	nt	i	i	i	nt	i
COc1ccc2c(c1)c(/C=N/Nc1ccc(C(=O)O)cc1)c(C)n2C	i	i	?	i	i	?
Cc1ccc(C(=O)Nc2ccc3c(c2)CCC3)o1	?	i	?	i	i	13µM
CC1=Nc2cc(C(=O)NCC3CCCO3)ccc2Sc2ccc(Br)cc21 (stereo unspecified)	6.5µM	?	i	18µM	12µM	i
CCCc1ncc(C(O)(c2ccccc2)c2ccccc2)n1C	?	i	14µM	i	i	i
COc1ccc(C(=O)COc2ccc(C(C)=O)cc2OC)cc1OC	?	i	nt	i	i	nt
COc1ccc(C(=O)N2CCC3(CCCN(C(=O)Nc4cccc(F)c4)C3)CC2)cc1	nt	nt	i	nt	nt	i
Cc1ccc(S(=O)(=O)c2nc(S(C)(=O)=O)sc2N2CCN(C)CC2)cc1	i	i	i	i	i	i
CNC(=S)N/N=C/c1c(C)nn(-c2ccc(F)cc2)c1Cl	i	?	2.8µM	i	i	7.1µM

Screens as filed in PubChem.
